Assay outcomes deposited in PubChem by several laboratories.
Most compounds without a hit are left out; they make up all but 2.5% or so of the library.
UBC13 polyUb: blocks human UBC13 polyubiquitin chain formation | inhibition, % at 20 µM | 330,000 compounds, 0.47% hits | TR-FRET; in the data active = inhibition above about 45%, passing the limit was not always enough; inconclusive = no clear call, values can overlap the other calls
Target sequence (P61088 whole entry, looked up): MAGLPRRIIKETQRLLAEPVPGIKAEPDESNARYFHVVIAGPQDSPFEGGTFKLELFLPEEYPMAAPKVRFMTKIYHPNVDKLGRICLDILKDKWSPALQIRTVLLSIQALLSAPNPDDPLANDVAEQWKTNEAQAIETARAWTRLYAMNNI
MEKK2wt PB1 HTS: raises or lowers MEK5 binding to wildtype human MEKK2 PB1 domain. Q9Y2U5. bead flow cytometry, Alexa488-MEK5 binding to MEKK2 WT; actives lie on both sides. binding response (% of control), % at 10 µM. 290,000 compounds, 1.1% hits; in the data active = binding response below about 67% or above about 130%; inconclusive = no clear call, values can overlap the other calls; inactive = in between
MEKK3 PB1 HTS: raises or lowers MEK5 binding to the human MEKK3 PB1 domain. binding response (% of control), % at 10 µM. AID 1529. 290,000 compounds, 1.4% hits. Q99759. bead-based flow cytometry, Alexa488-MEK5 binding to MEKK3; actives lie on both sides; 0 = blocked by unlabeled MEK5, 100 = vehicle;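 active = binding response more than 3 SD above or below the average of its plate-row segment, actives on both sides; inconclusive = wells at one plate position flagged as instrument error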;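 note: Alexa488 bead fluorescence after subtracting the streptavidin-only scavenger bead signal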
MEKK2 mut-MEK5: signal of MEK5 binding to mutant human MEKK2 PB1 domain. bead flow cytometry, Alexa488-MEK5 binding to MEKK2 mutant. percent response, % at 10 µM. 290,000 compounds, 0.35% hits; in the data active = percent response above about 24%, passing the limit was not always enough
Rce1 inh: yeast Ras-converting enzyme inhibition; Q03530; yeast membranes, quenched prenylated peptide cleavage fluorescence; calls only; 290,000 compounds, 0.27% hits; AID 2563;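 active = fall in fluorescence gain of 50% or more versus controls, with final raw signal at or below 3038400; inconclusive = same 50% fall but final raw signal above 3038400; inactive = fall in fluorescence gain under 50%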;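 note: plate controls were neutral control wells for no effect and wells lacking membranes for full effect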
Target sequence (Q03530 whole entry, looked up): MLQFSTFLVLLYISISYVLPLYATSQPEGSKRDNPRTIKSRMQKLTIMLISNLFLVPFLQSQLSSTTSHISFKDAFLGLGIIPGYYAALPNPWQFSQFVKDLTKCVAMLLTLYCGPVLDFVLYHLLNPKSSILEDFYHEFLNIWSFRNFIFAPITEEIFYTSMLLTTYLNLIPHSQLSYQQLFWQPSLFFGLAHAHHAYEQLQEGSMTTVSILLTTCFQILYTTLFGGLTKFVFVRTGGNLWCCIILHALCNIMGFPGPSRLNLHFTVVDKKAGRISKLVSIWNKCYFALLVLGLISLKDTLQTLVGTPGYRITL
MEKK2wt confirm: raises or lowers MEK5 binding to wildtype human MEKK2, retest; binding response (% of control), % at 10 µM; bead flow cytometry, Alexa488-MEK5 binding to MEKK2 WT; actives lie on both sides; 5,900 compounds, 2.4% hits; AID 1892; shares compounds with MEKK3 PB1 HTS; in the data active = binding response below about 16% or above about 210%; inactive = in between
MEKK2mut confirm: signal of MEK5 binding to mutant human MEKK2, retest. 5,900 compounds, 2% hits. bead flow cytometry, Alexa488-MEK5 binding to MEKK2 mutant. shares compounds with MEKK3 PB1 HTS. percent response, % at 10 µM. AID 1893; in the data active = percent response mostly above about 71%, no sharp cut-off; inactive = mostly below about 38%;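 note: higher means compound restores mutant binding toward wildtype level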
MEKK3 confirm: confirmation of inhibitors of MEK5 binding to human MEKK3; shares compounds with MEKK3 PB1 HTS; bead flow cytometry, Alexa488-MEK5 binding to MEKK3; active compounds read low; binding response (% of control), % at 10 µM; 5,900 compounds, 1.8% hits; AID 1894;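 active = binding response below 72% of control, or above a set upper limit, though filed actives all read lower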;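 note: 100% = DMSO only wells and 0% = binding blocked by excess unlabeled MEK5; lower values mean stronger disruption of MEK5 binding to MEKK3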
* hit, by the source's call; i = inactive; ? = inconclusive; nt = no result given; [ ] = remark or other dose.

SMILES	UBC13 polyUb	MEKK2wt PB1 HTS	MEKK3 PB1 HTS	MEKK2 mut-MEK5	Rce1 inh	MEKK2wt confirm	MEKK2mut confirm	MEKK3 confirm
CC/C(=C\C(=O)c1ccncc1)Nc1ccc(O)cc1	-8	113	107	25*	i	96	-10	98
O=C(Nc1cccc(-c2cccc(Cl)c2)c1)C1CCN(Cc2ccccn2)CC1	21	140*	110	23	i	195	61	110
COc1cccc(-c2sc3ccc(OC)cc3c2-c2ccc(OC)cc2F)c1	0	nt	nt	nt	nt	nt	nt	nt
COc1cccc2c(=O)c(C/C=C(/C)Cl)c(C)[nH]c12	3	88	79*[inhibitor]	-8	i	104	5	102
Cc1ccc(COc2ccsc2C(=O)NNC(N)=S)cc1	-3	102	104	-7	i	nt	nt	nt
COc1ccc(CNC(=O)/C(C#N)=C2\N=C(NC(=O)c3cccs3)c3ccccc32)cc1	-10	93	74*[inhibitor]	0	i	100	3	108
O=C(CSc1nc2cc(Cl)ccc2s1)NC(=O)NCc1ccco1	9	85	81*[inhibitor]	-11	i	99	-1	100
CCCCn1c(SCC(=O)N2CCOCC2)nnc1-c1ccoc1C	3	107	128*	2	i	104	10	105
CCCCNC(=S)NNC(=O)c1ccncc1	-19	50	35*[inhibitor]	-16	i	102	-2	104
CCc1nc2ccc(C(=O)N3CCN(c4ccccc4F)CC3)cc2nc1CC	-5	101	104	1	i	nt	nt	nt
O=C(CN1CCOCC1)Nc1nc(-c2ccc3c(c2)CCN3S(=O)(=O)c2ccccc2)cs1	0	3.0*[inhibitor]	2.0*[inhibitor]	-26	i	99	-9	101
O=C1C(=O)N(CCN2CCOCC2)C(c2ccccn2)/C1=C(/O)c1ccccc1 (stereo unspecified)	-15	0.0*[inhibitor]	0.0*[inhibitor]	-27	i	108	7	108
Cc1ccc2c(c1)N(CCC(=O)NCCCN1CCCC1)C(=O)C(C)O2 (stereo unspecified)	-3	96	94	-6	i	nt	nt	nt
CCCCNC(=S)NC(=O)c1ccccc1Br	1	111	154*	1	i	98	-1	102
Cc1sc2ncnc(OCC(=O)N3CC(=O)Nc4ccccc43)c2c1C	-3	46*[inhibitor]	42*[inhibitor]	-18	i	100	6	104
COc1ccccc1N1CCN(C(=O)c2c(-c3c(F)cccc3Cl)noc2C)CC1	0	101	101	3	i	nt	nt	nt
CCOc1ccc(NC(=S)N2CCCC2)cc1	-3	96	98	-2	i	nt	nt	nt
Cc1cccc(C(CC(=O)N2CCCCC2)c2ccccc2)c1O (stereo unspecified)	2	108	100	3	i	nt	nt	nt
CC(C)Oc1cc(C(=O)NC2CCCCC2)c2ccccc2n1	-4	100	102	-1	i	nt	nt	nt
O=c1cc(CO)oc(CN2CCN(Cc3ccccc3)CC2)c1O	0	135*	116	14	i	101	0	99
COc1ccc(C(=O)CSc2nnn(-c3cccc(NC(C)=O)c3)n2)cc1	3	96	98	0	i	nt	nt	nt
CCOc1ccc(-c2csc(/C(C#N)=C\c3ccc(O)c([N+](=O)[O-])c3)n2)cc1	-111	73	94	-3	i	nt	nt	nt
COc1ccc(CNS(=O)(=O)c2ccc(F)c(C(=O)Nc3ccccc3OC)c2)cc1	18	72	65	-12	i	nt	nt	nt
Cc1cc(NC(=O)c2nn(C)c(C)c2Br)no1	0	109	103	8	i	nt	nt	nt
CCCCCCN=CC1=C(O)CC(C)(C)CC1=O	-8	0.0*[inhibitor]	0.0*[inhibitor]	-32	i	99	-3	93
SMILES	UBC13 polyUb	MEKK2wt PB1 HTS	MEKK3 PB1 HTS	MEKK2 mut-MEK5	Rce1 inh	MEKK2wt confirm	MEKK2mut confirm	MEKK3 confirm
CCOc1ccc(N=C2NC(=O)SC2CC(=O)OC)cc1 (stereo unspecified)	-1	98	103	5	i	nt	nt	nt
O=C(c1cc(-c2ccccc2)nc2ccccc12)N1CCCC1	0	102	103	-3	i	nt	nt	nt
Cc1ccc(-c2nc(CN(C)Cc3cccc4cnccc34)c(C)o2)s1	-1	106	102	8	i	nt	nt	nt
Cn1cnc(S(=O)(=O)NCc2ccc(Br)cc2)c1	1	106	104	6	i	nt	nt	nt
COc1ccccc1-n1cnnc1SC(C)C(=O)Nc1cccc([N+](=O)[O-])c1 (stereo unspecified)	-7	94	97	8	i	nt	nt	nt
COc1ccc(-c2ccnc(SCC(=O)N3CCN(c4ccccc4)CC3)n2)cc1	5	121	137*	28	i	105	2	104
O=C1c2ccccc2NC2(CCCC2)N1O	13	113	110	15	i	nt	nt	nt
C=CCNC(=O)N1CCCC(N2CCN(c3ccccc3OC)CC2)C1 (stereo unspecified)	2	107	101	9	i	nt	nt	nt
CC1CCC(C(C)C)C(OCC[N+](C)(C)C)C1 (stereo unspecified)	0	111	143*	1	i	101	0	102
CCOC(=O)C1=C(c2ccccc2)O/C(=C(/C#N)C(F)(F)F)S1	8	99	100	-3	i	nt	nt	nt
CS(=O)(=O)N1CCN(C(=O)Cc2cccs2)CC1	-7	79	63*[inhibitor]	-9	i	111	13	109
COc1cccc(Nc2ccc(Nc3cccc(OC)c3)nn2)c1	9	172*	113	76*	i	108	2	103
O=C(Nc1ccccc1F)C(=O)c1cn(CC(=O)N2CCCCC2)c2ccccc12	4	48	44*[inhibitor]	-16	i	99	1	102
O=C(c1ccccc1)c1ccc(Oc2ncccn2)cc1	-19	-1.0*[inhibitor]	0.0*[inhibitor]	-17	i	103	2	101
CCOC(=O)c1c(-c2ccc(OC)cc2)oc2ccc(O)cc12	20	92	95	-3	i	nt	nt	nt
Cc1occc1C(=O)Nc1cnn(CCCC(=O)O)c1	0	100	101	0	i	nt	nt	nt
Cc1cccc(NC(=O)CSc2nc3nc4c(cc3c(=O)n2-c2ccccc2)CCCC4)c1	-3	104	132*	0	i	90	-3	99
Cn1c2ccccc2c(=O)c2c(=O)n(Cc3ccco3)c(-c3ccc(C(C)(C)C)cc3)nc21	-4	91	101	1	i	nt	nt	nt
CSc1nc2ccccc2n1Cc1cccc([N+](=O)[O-])c1	7	108	152*	1	nt	100	-5	103
CCCC1=NN(C(=O)CCc2ccccc2O)C(O)(C(F)(F)F)C1 (stereo unspecified)	13	107	138*	3	i	97	3	100
